Mdm2 MdmX PPI – inhibitors of human Mdm2-MdmX association, primary screen, cell-based, luminescence, split luciferase, SaOS-2, uHTS; Protein Mdm4 (Homo sapiens) + E3 ubiquitin-protein ligase Mdm2 (Homo sapiens), …; SaOS-2 split-luciferase Mdm2/MdmX complementation; inhibition, % at 8 µM; actives 3% (n = 330,000); AID 485346, 2010;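 active = inhibition of at least 50% at 8 µM in the primary screen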
Target sequence (O15151 whole entry, looked up): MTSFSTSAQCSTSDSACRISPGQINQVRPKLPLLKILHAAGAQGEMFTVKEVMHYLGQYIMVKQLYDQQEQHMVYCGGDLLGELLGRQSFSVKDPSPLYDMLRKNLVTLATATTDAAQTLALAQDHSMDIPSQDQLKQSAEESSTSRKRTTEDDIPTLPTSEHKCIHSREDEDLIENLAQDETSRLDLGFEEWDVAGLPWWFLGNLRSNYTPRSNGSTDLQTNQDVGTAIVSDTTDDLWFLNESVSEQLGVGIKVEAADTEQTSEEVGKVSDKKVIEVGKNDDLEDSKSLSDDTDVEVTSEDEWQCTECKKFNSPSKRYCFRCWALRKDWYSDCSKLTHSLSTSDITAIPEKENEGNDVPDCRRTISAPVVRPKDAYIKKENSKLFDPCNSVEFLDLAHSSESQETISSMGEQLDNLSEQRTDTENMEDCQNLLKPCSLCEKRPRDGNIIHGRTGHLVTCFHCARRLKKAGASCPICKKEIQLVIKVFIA
Target sequence (Q00987 whole entry, looked up): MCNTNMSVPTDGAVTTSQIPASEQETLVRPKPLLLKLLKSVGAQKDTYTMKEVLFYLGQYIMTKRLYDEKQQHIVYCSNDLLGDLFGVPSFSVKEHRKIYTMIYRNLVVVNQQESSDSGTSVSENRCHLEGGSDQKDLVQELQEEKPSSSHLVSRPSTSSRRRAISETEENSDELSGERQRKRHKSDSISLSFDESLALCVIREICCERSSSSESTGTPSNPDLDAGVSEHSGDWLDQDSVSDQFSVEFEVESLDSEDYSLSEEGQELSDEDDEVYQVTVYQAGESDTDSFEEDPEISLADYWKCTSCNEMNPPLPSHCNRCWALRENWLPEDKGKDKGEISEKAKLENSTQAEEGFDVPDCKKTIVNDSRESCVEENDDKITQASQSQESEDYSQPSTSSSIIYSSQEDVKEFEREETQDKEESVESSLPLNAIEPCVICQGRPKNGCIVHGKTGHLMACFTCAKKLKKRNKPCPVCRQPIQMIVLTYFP
Jurkat NFkB inh – inhibitors of induced NF-kB luciferase reporter, primary screen, TCR NF-kB activation inhibitor project, cell-based, luminescence, uHTS; Jurkat, PMA/ionomycin-induced NF-kB luciferase reporter; inhibition, % at 4 µM; actives 0.53% (n = 330,000); in the data active = inhibition above about 50%
697 NFkB inh – inhibitors of PMA/ionomycin-induced NF-kB reporter, 697 cells, primary screen, B-cell NF-kB inhibitor project, cell-based, luminescence, uHTS; 697 B-cell NF-kB luciferase reporter, 16 h; inhibition, % at 4 µM; actives 0.33% (n = 330,000); AID 435022, 2010; in the data active = inhibition above about 35%
NTR1 agonist – agonists of human NTR1, primary screen, imaging, U2OS cells, beta-arrestin-GFP, high content; Neurotensin receptor type 1 (Homo sapiens), P30989; NTR1-U2OS beta-arrestin-GFP spot imaging, agonist mode; activation, % at 20 µM; actives 0.17% (n = 330,000); AID 493036, 2011;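 active = activation at or above 40% of the spot to cytoplasm intensity ratio, with at least 20 cells analyzed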
Bfl-1 A1 inh – caspase 3/7 activation in MEF A1-2A-BIM cells, primary screen, A1 inhibitor project, cell-based, luminescence, HTS | Caspase-Glo 3/7 luminescence, 3 h; percent of clofoctol response, vehicle zero | AID 2462, 2010 | caspase activation, % (test concentration not listed) | actives 0.066% (n = 330,000);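 active = over half of replicate activation scores above 10%, or exactly half above 10 with the replicate mean above 10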
Beta apoptosis – inhibitors of cytokine-induced beta cell apoptosis, primary screen, luminescence; protection from apoptosis, % (no concentration beside the values); actives 0.8% (n = 300,000); INS-1E cytokine-induced death, ATP luminescence, 48 h; percent of positive-control rescue, neutral wells zero;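 active = Every replicate reaches about 75%, or at least half do and their mean reaches it too, limit read from the data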;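 also: higher means more ATP so stronger rescue from cytokine killing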
Mdm2-MdmX conf – Mdm2-MdmX complex disruptors, retested hits, confirmation, luminescence, single concentration. shares compounds with Mdm2 MdmX PPI. Mdm2-MdmX binding, luminescent assay. inhibition, % at 8 µM. actives 55% (n = 10,000); in the data active = inhibition above about 40%
FLuc counter – full-length luciferase signal inhibition, confirmation, counter-screen for Mdm2/MdmX interaction inhibitor project, cell-based, single concentration, SaOS-2; shares compounds with Mdm2 MdmX PPI; SaOS-2 full-length luciferase counterscreen, luminescence; inhibition, % at 8 µM; actives 77% (n = 6,200);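 active = mean inhibition at 8 µM reaching about 37%, which flags the compound as non-specific, limit read from the data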;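 also: p53-null SaOS-2 cells with luciferase driven by a doxycycline-inducible promoter; compound on cells about two nights before reading with doxycycline added after day one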
Of the large screens only hits and unclear results are named; the others gave an inactive call (follow-up assays come after a bar, where shown). This is a sample that favours compounds with a hit; in the whole collection about 3.8% have one here.

CC(C)(C)C1CCC2(CC1)C(C#N)=C(SCC(=O)Nc1ccccc1)NC(=O)C2C#N (centres undefined)	Mdm2 MdmX PPI 92 | Mdm2-MdmX conf 75 | FLuc counter 59
CN(C)C(=O)C(OC(=O)c1ccc2c(c1)CCCC2)c1ccccc1 (centres undefined)	none
O=C(NCC1CCCCC1)C1(CC2CC(c3ccc(Cl)cc3)=NO2)CCNCC1 (centres undefined)	Mdm2 MdmX PPI 66.5 | Mdm2-MdmX conf inactive
CC(=O)c1nn(-c2cccc(Br)c2)cc1C(=O)c1ccc(C)cc1	none
O=c1cc(CN2CCOCC2)c2cc(Cl)ccc2o1	none
O=C(CCN1C(=O)/C(=C/c2ccccc2Cl)SC1=S)Nc1cccnc1	none
COCCn1c(C)cc(C2=NNC(=Nc3ccccc3)SC2)c1C	Mdm2 MdmX PPI 62.1 | Mdm2-MdmX conf 72.8 | FLuc counter 81.4
CC(C)(C)NC(=S)N1CCC(C(=O)c2ccc(Cl)cc2)CC1	none (no result: Beta apoptosis)
Cc1onc(-c2ccccc2)c1C(=O)Nc1ncc([N+](=O)[O-])s1	Mdm2 MdmX PPI 73.4 | Mdm2-MdmX conf inactive | FLuc counter 58.9
COc1ccc(-c2nc(-c3ccc(NC(=O)c4ccncc4)cc3)no2)cc1OC	Mdm2 MdmX PPI 70 (no result: Beta apoptosis) | Mdm2-MdmX conf 82 | FLuc counter 81
COC(=O)c1cnn(-c2ccccc2)c1/C=N/NC(=S)Nc1ccc(Cl)cc1	Mdm2 MdmX PPI 52.4 | Mdm2-MdmX conf 53.8 | FLuc counter 54.0
Cn1c(-c2ccccc2)cc2ccccc21	none
O=C1CCNc2ccc(-c3ccccc3)cc21	none (no result: Beta apoptosis)
CC1=C(C(=O)Nc2cc(C(=O)N3CCC(C)CC3)ccc2C)SCCO1	none
O=C(c1ccco1)N1CCN(C(=O)c2cnn3c2NC(c2cccs2)CC3C(F)(F)F)CC1 (centres undefined)	none
COc1ccc(C(=O)Nc2ccc(C(=O)Nc3cccc(C)c3)cc2)cc1	Mdm2 MdmX PPI 56 | Mdm2-MdmX conf inactive | FLuc counter 73
Cc1cc(C)c(NC(=O)COC(=O)C23CC4CC(CC(O)(C4)C2)C3)c(Cl)c1	none
O=C(OCC(=O)N1CCN(C(=O)c2ccco2)CC1)c1cncc(Br)c1	none
Cc1cccc(/C(N)=N/OC(=O)N2c3ccccc3Sc3ccccc32)c1	Mdm2 MdmX PPI 64 | Mdm2-MdmX conf inactive
COc1ccc2c(c1)c(=O)oc1c(C)c(OCC(=O)N3CCc4ccccc4C3)ccc12	Mdm2 MdmX PPI 52.7 | Mdm2-MdmX conf inactive
Cc1cccc(Nc2nc(-c3ccc(F)cc3)cs2)n1	none
CS(=O)(=O)c1nc(-c2ccco2)cc(C(F)(F)F)n1	Mdm2 MdmX PPI 100.5, Bfl-1 A1 inh inconclusive, Beta apoptosis 80.0 | Mdm2-MdmX conf 100.5 | FLuc counter inactive
O=[N+]([O-])c1ccc(Sc2nnnn2-c2ccccc2)c(Cl)c1	none
Cc1[nH]c2ccccc2c1/C=N/NC(=O)C1CC1(c1ccccc1)c1ccccc1 (centres undefined)	Mdm2 MdmX PPI 65 | Mdm2-MdmX conf 48 | FLuc counter 89
CCN(CC)c1ccc(NC(=O)c2ccc3c(c2)c(C)c(C)n3C)cc1	Mdm2 MdmX PPI 61 | Mdm2-MdmX conf 48 | FLuc counter 71
CS(=O)(=O)N(CC(=O)Nc1cccc(F)c1)c1cccc([N+](=O)[O-])c1	none
CCN(CC)C(=O)c1sc(N)c(C(=O)OC(C)C)c1C	none (no result: Beta apoptosis)
Cc1cc(S(=O)(=O)NCC(c2ccc3c(c2)OCO3)N2CCOCC2)ccc1F (centres undefined)	none

Screening results from PubChem.
